40 compounds from ChEMBL document CHEMBL3433997, “St. Jude Leishmania screening dataset” (2016) can be followed below.

Molecules are shown by their SMILES.

The target of this test is Glucose transporter (Leishmania mexicana) (UniProt O61059). Nature of the test: ST_JUDE_LEISH: Cytotoxicity at 2uM final concentration against transgenic Leishmania Mexicana promastigotes LmGT2 that are glucose transport deficient and complemented with the L. Mexicana glucose transporter 2. Activity is measured by DNA content using SYBR green in vitro. It is filed as functional.
Turning to `CCC(C)C#Cc1c(C)nc(N)nc1N` (stereo not given), the inhibition amounted to 0.17%.
As to `CNC(=O)C(NC(=O)c1ccccc1C(=O)OC)c1ccccc1` (stereo not given), the inhibition is -2.13%.
With `N=c1n(CCN2CCCCC2)c2ccccc2n1CC(O)c1ccc(Cl)c(Cl)c1` (stereo not given), the inhibition was determined as 1.58%.
Consider `Fc1cc(Cl)ccc1Nc1ccnc2cc(-c3ccc(CN4CCOCC4)o3)ccc12`, for which the inhibition was 43.6%.
To `COc1c(CNCCCCCCNCc2cc(Cl)c3ccccc3c2OC)cc(Cl)c2ccccc12` belongs -0.2%; to `O=C(Nc1ccc(Cl)cc1Cl)N[C@H]1CCN(CCCCCNC(=O)C2CC2c2ccc(Cl)c(Cl)c2)C1` (stereo not given in full), 4.05%; to `Nc1cc(-c2cccc(Cl)c2)nn1-c1ccnc2cc(Cl)ccc12`, -4.37%.
`O=C(Nc1ccccc1F)NC1CCN(c2ccnc(Nc3ccc(F)cc3)n2)C1` (stereo not given): the inhibition was found to be 0.81%.
As for `CN(C)c1nc2cc(-n3cnc4cc(-c5ccc(Cl)cc5)sc4c3=O)ccc2n1CCCN1CCCC1`, the inhibition amounted to 6.91%.
`CN(c1ccc(NC(=O)c2ccc(F)cc2)cc1)C1CCN(Cc2cccc(F)c2)C1` (stereo not given): the inhibition was found to be 3.04%.
The same measure for `Cc1[nH]c(C)c(-c2ccc(OCc3ccc(F)cc3)cc2)c(=O)c1Cl`: -1.77%; for `CC(C)CNCc1ccc(-c2ccccc2CNC2CCN(Cc3ccccc3)CC2)cc1`: 5.95%; for `Oc1ccc(CCNc2nc(NCc3cccc(OCc4cccc(F)c4)c3)nc(N3CCNCC3)n2)cc1`: 1.08%.
Regarding `Cc1cc(C)cc(OCC(O)CN(Cc2cc(Cl)cc(Cl)c2)C(=O)Nc2ccc(Cl)cc2)c1` (stereo not given), the inhibition was -0.48%.
With `O=C1NC(=O)C(c2ccc(Cl)cc2)=C1Nc1cccc(S(=O)(=O)C(F)(F)F)c1`, the inhibition came out at 1.48%.
`Cc1ccccc1C1CCN(C2CCC(NC(=O)c3cc4cc(Cl)ccc4o3)CC2)CC1` (stereo not given): the inhibition was 3.04%.
As for `CC(=O)c1cccc2c(NC(=O)Nc3ccc4nccc(N5CCN(C)CC5)c4c3)cccc12`, the inhibition was 7.35%.
For `COC(=O)c1ccc2c(c1)nc(Nc1cccc(F)c1)n2CC(O)c1ccccn1` (stereo not given), the inhibition is 2.91%.
To `COc1ccc(-c2cnc(N)c(-c3ccc(O)c(OC)c3)c2)cn1` belongs 1.13%; to `O=C(Nc1cccc(-c2ccc(-c3nc4cc(C(F)(F)F)ccc4[nH]3)s2)c1)c1c[nH]cn1`, 0.77%; to `CCc1cccc2c(C#N)cn(CC(=O)Nc3ccc(OC)cc3)c12`, 1.27%.
Take `CC(=O)N1N=C(c2ccc(F)cc2)Sc2c1nc(-c1ccccc1)n2C(C)=O`: the inhibition is 8.7%.
The same measure for `Cc1cc(Nc2ccncc2)n2nc(C)c(-c3ccc(Cl)cc3)c2n1`: 8.71%.
On to `CN(C)c1ccc(CN2CCC(NC(=O)c3ccc(-c4ccc(N(C)C)cc4)s3)CC2)cc1`, for which the inhibition was -0.4%.
Regarding `COc1ccc2nc(-c3ccc(C(=O)NCCCN4CCN(c5cc(Cl)ccc5OC)CC4)cc3OC)[nH]c2c1`, the inhibition was found to be 3.01%.
The same measure for `O=C(Nc1cccc(-c2nn3ncccc3c2-c2ccnc(Nc3ccc(N4CCOCC4)cc3)n2)c1)c1c(F)cccc1F`: 6.47%; for `O=S(=O)(c1cccc(Br)c1)N1CCCCC(c2ccc(C(F)(F)F)cc2)=N1`: 2.2%; for `CC(C)COc1ccc(Cl)cc1Cc1ccc(-c2nc3ccc(Br)cc3[nH]2)o1`: 4.95%.
In the case of `Cc1cccc2nc(-c3cccc(-c4cccc(CNCc5cccc(N)c5)c4)c3)[nH]c12`, the inhibition was 1.47%.
As to `C[C@H](Cc1ccc(OCCCCCOc2ccc(C[C@@H](C)NC[C@H](O)c3cccc(Cl)c3)cc2)cc1)NC[C@H](O)c1cccc(Cl)c1`, the inhibition worked out at 107%.
For the compound `O=C(Nc1ccc2c(c1)CCN2C1CCN(Cc2csc3ccccc23)C1)c1ccco1` (stereo not given), the inhibition is 1.45%.
With `O=C(CCn1cncn1)N1CCCC(c2[nH]c3ccccc3c2-c2ccncc2)C1` (stereo not given), the inhibition was 1.39%.
Turning to `O=C(NCCCN1CCCC1=O)NCc1ccccc1`, the inhibition was -0.11%.
`COc1ccc2nc(N3CCN(C(=O)OC(C)(C)C)CC3)nc(NCCCc3ccccc3)c2c1`: the inhibition was 8.03%.
As for `O=C(CCc1cccnc1)Nc1cccc(-c2ccc(-c3nc4cc(C(F)(F)F)ccc4[nH]3)s2)c1`, the inhibition worked out at 2.16%.
On to `CCCCNCc1ccc(-c2nc(CN(CCCn3ccnc3)C(=O)C3COc4ccccc4O3)cs2)cc1` (stereo not given), for which the inhibition is -0.46%.
For the compound `Cc1ccc(C(=O)Nc2ccc(Nc3ccnc4cc(-c5ccccn5)ccc34)cc2O)cc1`, the inhibition was found to be 4.76%.
Turning to `CCCc1cc(=O)[nH]c(-n2nc(C)cc2NC(=O)c2cc3ccccc3o2)n1`, the inhibition stood at 4.77%.
Turning to `O=C(/C=C/c1ccc(Cl)c(Cl)c1)NCCCCCN1CCC(NC(=S)Nc2cccc(Cl)c2)CC1`, the inhibition was -0.54%.
Turning to `CCOC(=O)c1nc2ccc(SC3CCCCC3)cn2c1Br`, the inhibition came to 5.65%.

One may read the inhibition as the relative decrease from the control value, in per cent.
